Experimental data published in ChEMBL document CHEMBL3433997, “St. Jude Leishmania screening dataset” (2016).
Where “and” joins values, the source holds several entries; their conditions need not be identical. Equal values may be shown once.

Target: Solute carrier family 2, facilitated glucose transporter member 1 (Homo sapiens) (UniProt P11166)
Assay: ST_JUDE_LEISH: Cytotoxicity at 2uM final concentration against transgenic Leishmania Mexicana promastigotes LmGLUT1 that are glucose transport deficient and complemented with the human glucose transporter GLUT1. Activity is measured by DNA content using SYBR green in vitro
Assay type: functional

Solute carrier family 2, facilitated glucose transporter member 1 (Homo sapiens), sequence (P11166 whole entry): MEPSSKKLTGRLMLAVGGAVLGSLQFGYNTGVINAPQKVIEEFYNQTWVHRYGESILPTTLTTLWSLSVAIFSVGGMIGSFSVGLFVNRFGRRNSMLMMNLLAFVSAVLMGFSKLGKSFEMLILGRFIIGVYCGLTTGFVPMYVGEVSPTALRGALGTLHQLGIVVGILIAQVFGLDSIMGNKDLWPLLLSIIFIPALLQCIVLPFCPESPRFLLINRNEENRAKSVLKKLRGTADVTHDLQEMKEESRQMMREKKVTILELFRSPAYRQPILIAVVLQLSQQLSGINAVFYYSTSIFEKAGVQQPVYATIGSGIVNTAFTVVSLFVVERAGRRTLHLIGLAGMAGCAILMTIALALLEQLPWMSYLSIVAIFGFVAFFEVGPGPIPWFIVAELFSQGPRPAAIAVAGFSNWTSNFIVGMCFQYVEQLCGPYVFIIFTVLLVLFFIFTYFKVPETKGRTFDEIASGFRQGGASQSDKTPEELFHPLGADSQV

Structure (SMILES)	inhibition
O=C(/C=C/C=C/c1ccccc1)NC1CCC(CN2CCC(c3c[nH]c4ccccc34)CC2)CC1 (stereo not drawn)	2.53%
O=C(CCC(=O)c1ccc2c3c(cccc13)CC2)NC1CCC(CN2CCC(c3c[nH]c4ccccc34)CC2)CC1 (stereo not drawn)	3.08%
O=C(C=Cc1ccc(F)c(Br)c1)NC1CCC(CN2CCC(c3c[nH]c4ccccc34)CC2)CC1 (stereo not drawn)	0.26% and 5.78%
Cc1nc2ccccc2n1C1CC2CCC(C1)N2Cc1nccn1-c1ccccc1 (stereo not drawn)	0.86%
OC(CNC1CCCCCC1)c1ccc(Cl)c(Cl)c1 (stereo not drawn)	-0.7%
CC[C@H]1CN2CC[C@@H]1C[C@H]2[C@H](O)c1cc(N2CCC(O)(c3ccc(Cl)cc3)CC2)nc2ccc(OC)cc12	6.73%
CC[C@H]1CN2CC[C@@H]1C[C@H]2[C@H](O)c1cc(N2CCSCC2)nc2ccc(OC)cc12	3.55%
COc1ccc(CCNCc2ccc3c(C)cc(N)nc3c2)cc1	0.82%
CN(c1cc(NC(=O)c2cccs2)ccn1)C1CCN(Cc2cccc(F)c2)CC1	3.38%
CN(c1cc(NC(=O)c2cccs2)ccn1)C1CCN(Cc2ccccc2)CC1	0.59%
COC(=O)CN(C(=O)/C=C/c1ccc(Cl)c(Cl)c1)C1CCC(CN2CCC(c3c[nH]c4ccccc34)CC2)CC1 (stereo not drawn)	1.07%
Cn1nc(-c2ccc(S(=O)(=O)NC3CCC(CN4CCC(c5c[nH]c6ccccc56)CC4)CC3)s2)cc1C(F)(F)F (stereo not drawn)	5.26% and 1.76%
COc1cc2nc(N(C)C3CCN(Cc4ccccc4)CC3)nc(N)c2cc1OC	69.8%
CCCCNC(c1ccc(Cl)cc1)C(O)c1ccc(Cl)cc1 (stereo not drawn)	8.3%
O=C(/C=C/c1ccc(F)c(C(F)(F)F)c1)N1CCC(CN2CCC(c3c[nH]c4ccccc34)CC2)CC1	0.7%
COc1cc(CC(C)NCC(O)c2cccc(C(F)(F)F)c2)ccc1OCc1ccccc1 (stereo not drawn)	4.94%
Cc1cc(C)c(CC(C)NCC(O)c2cccc(C(F)(F)F)c2)c(C)c1 (stereo not drawn)	2.03%
CCCCCCC(C)(C)c1cc(O)c2c(c1)OC(C)(C)c1ccncc1-2	1.05%
COc1ccc(CCNCc2ccc3nc(N)cc(C)c3c2)cc1	-3.73%
COc1ccc(CC(C)NCC(O)c2cccc(Cl)c2)cc1C (stereo not drawn)	7.48%

Structure (SMILES)	inhibition
CC(C)CNCc1cccc(-c2ccc(CN(C(=O)Nc3ccccc3)C3CCN(Cc4ccccc4)CC3)cc2)c1	2.16%
COc1cc(/C=C/C(=O)NC2CCC(CN3CCC(c4c[nH]c5ccccc45)CC3)CC2)ccc1O (stereo not drawn)	0.32% and 3.25%
NC(=O)c1ccc2[nH]cc(C3CCN(CC4CCC(NC(=O)/C=C/c5ccc(Cl)c(Cl)c5)CC4)CC3)c2c1 (stereo not drawn)	-3.07% and 2.76%
COC(=O)c1ccc(C[C@@H](C)NC[C@H](O)c2cccc(C(F)(F)F)c2)cc1	3.2%
Cc1[nH]c2ccc(O)cc2c1C1CCN(CC2CCN(C(=O)/C=C/c3ccc(Cl)c(Cl)c3)CC2)CC1	0.92%
CC1(C)N=C(N)N=C(N)N1c1ccc([N+](=O)[O-])cc1	9.35%
COc1ccc(F)cc1-c1csc(N(c2ccc(F)cc2)C2CCNCC2)n1	1.56%
O=C1c2ccccc2CCC1CCN1CC=C(c2c[nH]c3ccccc23)CC1 (stereo not drawn)	2.89%
Cc1[nH]c2cc(F)ccc2c1C1=CCN(CCCCC2(C)C(=O)Nc3ccccc32)CC1 (stereo not drawn)	2.11%
Oc1ccc(Cl)cc1CN1CCC(CCOC(c2ccccc2)c2ccc(Cl)cc2)CC1 (stereo not drawn)	46.7%
CC[C@H]1CN2CC[C@@H]1C[C@H]2[C@H](O)c1cc(N2CCCC(C)(C)C2)nc2ccc(OC)cc12	0.42%
O=C(NC1CCC(CN2CCC(c3c[nH]c4ccccc34)CC2)CC1)c1cc2ccccc2s1 (stereo not drawn)	-1.97% and 2.46%
CCN(Cc1ccccc1)CC(O)c1ccc(Cl)c(Cl)c1 (stereo not drawn)	0.91%
COCCNCc1ccc(-c2ccc(CN(C(=O)NC3CCCCC3)C3CCN(Cc4ccccc4)CC3)cc2)cc1	2.65%
CN(c1cc(NC(=O)c2ccccc2)ccn1)C1CCN(Cc2cccc(F)c2)CC1	1.23%
O=C(NC1CCC(CN2CCC(c3c[nH]c4ccccc34)CC2)CC1)c1[nH]c(=O)[nH]c(=O)c1F (stereo not drawn)	-0.09%
O=C(/C=C/c1c(Cl)cccc1Cl)NC1CCC(CN2CCC(c3c[nH]c4ccccc34)CC2)CC1 (stereo not drawn)	5.03% and 4.85%
CC(Cc1ccc(NC(=O)[C@H](C)NCCc2cccc(Cl)c2)cc1)NCCc1cccc(Cl)c1 (stereo partly drawn)	2.86%
c1ccc(C(OCCC2CCN(Cc3cccnc3)CC2)c2ccccc2)cc1	0.62%

Target: Hexose transporter 1 (Plasmodium falciparum) (UniProt O97467)
Assay: ST_JUDE_LEISH: Cytotoxicity at 2uM final concentration against transgenic Leishmania Mexicana promastigotes LmPfHT that are glucose transport deficient and complemented with the Plasmodium falciparum hexose transporter. Activity is measured by DNA content using SYBR green in vitro
Assay type: functional

Structure (SMILES)	inhibition
O=C(/C=C/C=C/c1ccccc1)NC1CCC(CN2CCC(c3c[nH]c4ccccc34)CC2)CC1 (stereo not drawn)	0.67%
O=C(CCC(=O)c1ccc2c3c(cccc13)CC2)NC1CCC(CN2CCC(c3c[nH]c4ccccc34)CC2)CC1 (stereo not drawn)	3.49%
O=C(C=Cc1ccc(F)c(Br)c1)NC1CCC(CN2CCC(c3c[nH]c4ccccc34)CC2)CC1 (stereo not drawn)	-0.2% and 4.24%
Cc1nc2ccccc2n1C1CC2CCC(C1)N2Cc1nccn1-c1ccccc1 (stereo not drawn)	3.24%
OC(CNC1CCCCCC1)c1ccc(Cl)c(Cl)c1 (stereo not drawn)	0.32%
CC[C@H]1CN2CC[C@@H]1C[C@H]2[C@H](O)c1cc(N2CCC(O)(c3ccc(Cl)cc3)CC2)nc2ccc(OC)cc12	1.34%
CC[C@H]1CN2CC[C@@H]1C[C@H]2[C@H](O)c1cc(N2CCSCC2)nc2ccc(OC)cc12	3.67%
COc1ccc(CCNCc2ccc3c(C)cc(N)nc3c2)cc1	2.73%
CN(c1cc(NC(=O)c2cccs2)ccn1)C1CCN(Cc2cccc(F)c2)CC1	3%
CN(c1cc(NC(=O)c2cccs2)ccn1)C1CCN(Cc2ccccc2)CC1	3.13%
COC(=O)CN(C(=O)/C=C/c1ccc(Cl)c(Cl)c1)C1CCC(CN2CCC(c3c[nH]c4ccccc34)CC2)CC1 (stereo not drawn)	4.03%
Cn1nc(-c2ccc(S(=O)(=O)NC3CCC(CN4CCC(c5c[nH]c6ccccc56)CC4)CC3)s2)cc1C(F)(F)F (stereo not drawn)	4.54% and 4.39%
COc1cc2nc(N(C)C3CCN(Cc4ccccc4)CC3)nc(N)c2cc1OC	46.7%
CCCCNC(c1ccc(Cl)cc1)C(O)c1ccc(Cl)cc1 (stereo not drawn)	8.45%
O=C(/C=C/c1ccc(F)c(C(F)(F)F)c1)N1CCC(CN2CCC(c3c[nH]c4ccccc34)CC2)CC1	0.53%
COc1cc(CC(C)NCC(O)c2cccc(C(F)(F)F)c2)ccc1OCc1ccccc1 (stereo not drawn)	4.6%
Cc1cc(C)c(CC(C)NCC(O)c2cccc(C(F)(F)F)c2)c(C)c1 (stereo not drawn)	-0.06%
CCCCCCC(C)(C)c1cc(O)c2c(c1)OC(C)(C)c1ccncc1-2	0.83%
COc1ccc(CCNCc2ccc3nc(N)cc(C)c3c2)cc1	-2.84%
COc1ccc(CC(C)NCC(O)c2cccc(Cl)c2)cc1C (stereo not drawn)	5.85%

Structure (SMILES)	inhibition
CC(C)CNCc1cccc(-c2ccc(CN(C(=O)Nc3ccccc3)C3CCN(Cc4ccccc4)CC3)cc2)c1	2.2%
COc1cc(/C=C/C(=O)NC2CCC(CN3CCC(c4c[nH]c5ccccc45)CC3)CC2)ccc1O (stereo not drawn)	1.97% and 2.79%
NC(=O)c1ccc2[nH]cc(C3CCN(CC4CCC(NC(=O)/C=C/c5ccc(Cl)c(Cl)c5)CC4)CC3)c2c1 (stereo not drawn)	-1.26% and 2.22%
COC(=O)c1ccc(C[C@@H](C)NC[C@H](O)c2cccc(C(F)(F)F)c2)cc1	4.43%
Cc1[nH]c2ccc(O)cc2c1C1CCN(CC2CCN(C(=O)/C=C/c3ccc(Cl)c(Cl)c3)CC2)CC1	0.19%
CC1(C)N=C(N)N=C(N)N1c1ccc([N+](=O)[O-])cc1	8.47%
COc1ccc(F)cc1-c1csc(N(c2ccc(F)cc2)C2CCNCC2)n1	0.21%
O=C1c2ccccc2CCC1CCN1CC=C(c2c[nH]c3ccccc23)CC1 (stereo not drawn)	3.52%
Cc1[nH]c2cc(F)ccc2c1C1=CCN(CCCCC2(C)C(=O)Nc3ccccc32)CC1 (stereo not drawn)	1.23%
Oc1ccc(Cl)cc1CN1CCC(CCOC(c2ccccc2)c2ccc(Cl)cc2)CC1 (stereo not drawn)	25.3%
CC[C@H]1CN2CC[C@@H]1C[C@H]2[C@H](O)c1cc(N2CCCC(C)(C)C2)nc2ccc(OC)cc12	-0.61%
O=C(NC1CCC(CN2CCC(c3c[nH]c4ccccc34)CC2)CC1)c1cc2ccccc2s1 (stereo not drawn)	0.46% and 1.62%
CCN(Cc1ccccc1)CC(O)c1ccc(Cl)c(Cl)c1 (stereo not drawn)	0.62%
COCCNCc1ccc(-c2ccc(CN(C(=O)NC3CCCCC3)C3CCN(Cc4ccccc4)CC3)cc2)cc1	2%
CN(c1cc(NC(=O)c2ccccc2)ccn1)C1CCN(Cc2cccc(F)c2)CC1	4.2%
O=C(NC1CCC(CN2CCC(c3c[nH]c4ccccc34)CC2)CC1)c1[nH]c(=O)[nH]c(=O)c1F (stereo not drawn)	0.08%
O=C(/C=C/c1c(Cl)cccc1Cl)NC1CCC(CN2CCC(c3c[nH]c4ccccc34)CC2)CC1 (stereo not drawn)	12.9% and 2.55%
CC(Cc1ccc(NC(=O)[C@H](C)NCCc2cccc(Cl)c2)cc1)NCCc1cccc(Cl)c1 (stereo partly drawn)	0.1%
c1ccc(C(OCCC2CCN(Cc3cccnc3)CC2)c2ccccc2)cc1	0.06%
